Results on 43 sequences are retold here after article PMC7819943, “Rice protein-binding microarrays: a tool to detect cis-acting elements near promoter regions in rice”.

The full ranking holds about 35,000 sequences; the median of “fluorescence intensity (a.u.)” is about 10,000, and the highest 2% start at about 52,000. The entries come from a sample that favours the highest values as a whole.

The target of the assay is T1, OsWOX13 (Oryza sativa, UniProt Q5QMM3 1-267).
T1 sequence: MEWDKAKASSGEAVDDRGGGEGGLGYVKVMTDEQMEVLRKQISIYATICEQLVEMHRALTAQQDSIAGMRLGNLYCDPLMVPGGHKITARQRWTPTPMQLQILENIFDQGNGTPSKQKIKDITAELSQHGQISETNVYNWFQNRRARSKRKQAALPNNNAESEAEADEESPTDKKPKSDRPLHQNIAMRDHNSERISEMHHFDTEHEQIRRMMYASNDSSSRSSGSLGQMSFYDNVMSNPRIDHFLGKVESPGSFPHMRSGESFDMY
As to the kind of experiment: protein-binding microarray (RPBM); PBS, 2% BSA, 51.3 ng/ul salmon testes DNA, 50 uM zinc acetate, 200 nM TF, 25 C, 1 h; high values mean tight binding. To be noted: protein: recombinant; tags: N-terminal polyhistidine and DsRed monomer fusion (pET32a); label: CyDye5-dUTP incorporated in the synthesized complementary strand; 3' TTTTT single-stranded linker to array surface; dsDNA, one strand shown. The gist of the method: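 Binding signal is defined as the fluorescence intensity of each feature in arbitrary units, read on an Axon 4000B scanner. Transcription factors with N-terminal polyhistidine and DsRed fusions came from E. coli BL21-CodonPlus and were purified on Ni–NTA. They were incubated at 200 nM for 1 h at 25 °C on a custom Agilent array that had been made double-stranded with Cy5-dUTP, with 50 µM zinc acetate present, and the array was washed.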
For “AAATTTATGTAATTATTATTTATTTTATTGTGACTTGATTCGGAGTCACCTAGTGCAG”, the binding signal was 8590 fluorescence intensity (a.u.).
As for “TAATTAATAATTAATTAATTATGTGTTAATTGCTTGCTCCCGGAGTCACCTAGTGCAG”, the figure is 65500 fluorescence intensity (a.u.).
For “TTCCTTTGATTGATCATGAGGTGGGCTGGGGCTGAGATGGCGGAGTCACCTAGTGCAG” the value was 59400 fluorescence intensity (a.u.).
For “ATTGCTGATTGAGCATGTAGACATTGCTAGTGGTAGTACGCGGAGTCACCTAGTGCAG” the value was 58000 fluorescence intensity (a.u.).
As to “ATGTGATTATTTCGTCCTGCTGTAAACTTGGTGCAAGTGACGGAGTCACCTAGTGCAG”, the binding signal is 18600 fluorescence intensity (a.u.).
For “TATCTACTAATTTAACTTATAAATGGGTTTATGGGTTGACCGGAGTCACCTAGTGCAG” the value was 11200 fluorescence intensity (a.u.); for “CCACTTTTAGATTTGACAATTAACTATTTGTCACTTTTAGCGGAGTCACCTAGTGCAG”, 23600 fluorescence intensity (a.u.); for “ATTACGTAATTAATTAAAATACAAATTTCAGCATCCTTACCGGAGTCACCTAGTGCAG”, 42300 fluorescence intensity (a.u.).
As for “GCCCTACACAATTTAATTACGTTGACACTGGCCGGTCTTACGGAGTCACCTAGTGCAG”, the figure is 7560 fluorescence intensity (a.u.).
For “AGGATTAATTAGGCTTAATAAATTCGTCTCGCAGTTTACACGGAGTCACCTAGTGCAG” the value was 22000 fluorescence intensity (a.u.); for “CTCAGATTTGATCAGTGGTAATTTCTCATGTAATCTCATTCGGAGTCACCTAGTGCAG”, 10500 fluorescence intensity (a.u.); for “AATTTTGATAGGGTAGAATTGAAAATGTTTATTTGGATTGCGGAGTCACCTAGTGCAG”, 10500 fluorescence intensity (a.u.).
Take “AGAGTTCTGATTGAATTTGAACAGAAGCGGTGCTTTTGGACGGAGTCACCTAGTGCAG”: the binding signal was 38800 fluorescence intensity (a.u.).
For “TTCCGGTTCCTGATTGCTTGCTCCACCGATTGACCGATCGCGGAGTCACCTAGTGCAG” the value was 18100 fluorescence intensity (a.u.).
For “ACATAATTAGTTTATCTCTCCTCAAGCTGGTGCATCTCTCCGGAGTCACCTAGTGCAG” the value was 31200 fluorescence intensity (a.u.); for “AATTACTGTCATGATTTGAATTTGCAATCATTTCCTGTACCGGAGTCACCTAGTGCAG”, 18800 fluorescence intensity (a.u.); for “TTCAGTTTCTAGCTGGAAGAGACCTCCTATCATATATTTCCGGAGTCACCTAGTGCAG”, 53600 fluorescence intensity (a.u.).
For “ACTGCTGCCGATTGACTGCTACGAGTAGCTCGCACCTGGCCGGAGTCACCTAGTGCAG” the value was 7450 fluorescence intensity (a.u.); for “CATCAATCATGATTGAAGATGATTCAAGGTTGAGAGGACCCGGAGTCACCTAGTGCAG”, 53900 fluorescence intensity (a.u.); for “CAAATGTAATTTCGCACTATTCTTATCTAATGTTTGACATCGGAGTCACCTAGTGCAG”, 4370 fluorescence intensity (a.u.).
As to “TCTTAATTGAAAGAGTTTTCATCATGTCTTTCAGTCACCACGGAGTCACCTAGTGCAG”, the binding signal is 53900 fluorescence intensity (a.u.).
For “TTGATTGATGGGTAGTAAGGAAACCTTTTGAATGAGTGGTCGGAGTCACCTAGTGCAG” the value was 64700 fluorescence intensity (a.u.); for “ATGTGAAATTGAATGCAGTAGTATGCACATGAAACTTGGGCGGAGTCACCTAGTGCAG”, 11300 fluorescence intensity (a.u.).
“AACAATTGACAAACTGATTCTGCTCGCCTCTGTCCCCTTTCGGAGTCACCTAGTGCAG”: the binding signal was 46800 fluorescence intensity (a.u.).
As for “TTAGCGTCTAATTATAGGATTATTTATGATAATATTCGTCCGGAGTCACCTAGTGCAG”, the figure is 5680 fluorescence intensity (a.u.); as for “TTATGATTTCAAGGTTAATGCTGCAGTTTCAAACAAGTTACGGAGTCACCTAGTGCAG”, 3480 fluorescence intensity (a.u.).
For “AACCCAATAACGGTAACTGACAAAACGATGAAAACCAAACCGGAGTCACCTAGTGCAG” the value was 4460 fluorescence intensity (a.u.); for “TGTCCTCCTGCTCCTGATTGGATCGGTAGAAAGGTGGCGGCGGAGTCACCTAGTGCAG”, 11000 fluorescence intensity (a.u.).
For “AGGTTGATTAACTGTTTCATGAATTTGGTATGTTTGCAGTCGGAGTCACCTAGTGCAG”, the binding signal was 53300 fluorescence intensity (a.u.).
For the sequence “TGAAAGAAGAGATGATTGGGAAACACCATTAATAGGGTGGCGGAGTCACCTAGTGCAG”, the binding signal is 10500 fluorescence intensity (a.u.).
For “TACATCCCTACTAATTGTGTCATGTATCAATAATGATATGCGGAGTCACCTAGTGCAG” the value was 3560 fluorescence intensity (a.u.).
For “TTGTATAAATTGCTATTAGATTGGCTATATATGAATTAGACGGAGTCACCTAGTGCAG” the value was 37500 fluorescence intensity (a.u.).
As for “GGTTTGATTGGTTGGAAACAGAGGGGTTCTACTGCTGCGACGGAGTCACCTAGTGCAG”, the figure is 55700 fluorescence intensity (a.u.); as for “TTTAGATTGCTAAACACACATGTATATATAAGTTTTATTTCGGAGTCACCTAGTGCAG”, 5900 fluorescence intensity (a.u.); as for “TGTTAGATTTAATGTAATTGATTTGATATTTTAGATATTGCGGAGTCACCTAGTGCAG”, 49700 fluorescence intensity (a.u.).
As to “ATTCTTAAATTGTTTTAACTAATACTTAATCAGCCATGAACGGAGTCACCTAGTGCAG”, the binding signal was 7790 fluorescence intensity (a.u.).
As for “TGCATAAGTGTTAAATTGACAGCCACTTGGTCTGTTCGTTCGGAGTCACCTAGTGCAG”, the figure is 21700 fluorescence intensity (a.u.).
As for “CTATTGATTATGATAATTTGAAGTTATATAGCTTGATTTGCGGAGTCACCTAGTGCAG”, the figure is 57700 fluorescence intensity (a.u.); as for “AATAAAAGATTATCATATCTAAATAGAAGATATACCATCTCGGAGTCACCTAGTGCAG”, 4160 fluorescence intensity (a.u.); as for “TTACTTAATTACTATAGATAATTAGTTGATTAGTGTTACTCGGAGTCACCTAGTGCAG”, 45000 fluorescence intensity (a.u.).
As for “TCTCTTACTCTTGTTGATTGACACCGGTCATCAGTAGTTCCGGAGTCACCTAGTGCAG”, the figure is 43200 fluorescence intensity (a.u.); as for “ATGTATATTAATTACTAGCCAAATGGTTAGCATGATTACTCGGAGTCACCTAGTGCAG”, 10900 fluorescence intensity (a.u.).
Consider “GTCTTTATTTGATTGATCATCTGGCATCAATCAATCGGCTCGGAGTCACCTAGTGCAG”, for which the binding signal was 65500 fluorescence intensity (a.u.).
